Results from PubChem BioAssay (NCATS).
Inconclusive results are not listed. A call without a number means that no potency is given here. Activity calls are given as the source filed them. The call rests on the fitted dose curve; in most records, active means well fitted inhibition curve with a large enough effect; inconclusive means small, poorly fitted or top-dose-only effect; inactive means flat fitted curve, though single readings scatter.

System: CP203
Test: qHTS profiling for inhibitors of Plasmodium falciparum proliferation (AID 504749); further: nearly all actives have a fitted effect of over 60% in size
Conditions: P. falciparum in erythrocytes, SYBR Green DNA, 72 h; series mostly up to 28.7 µM
Text: NIH National Institute of Allergy and Infectious Diseases [NIAID] NIH Chemical Genomics Center [NCGC] MLPCN Grant: None Assay Provider: Xinzhuan Su, NIAID NCGC Assay Overview: Plasmodium falciparum is a virulent malarial parasite that kills 1-2 million people worldwide each year. Transmitted by mosquitoes, the sporozoite form of the parasite enters the blood stream to infect hepatocytes, where they become merozoites that infect red blood cells (erythrocytes). Within erythrocytes, merozoites begin a […] cycle of growth and division, after which the parasite is released to infect new red blood cells. Gametocytes, which form within erythrocytes as well, circulate in the bloodstream and are ingested by the mosquito, thereby completing the life cycle. To profile malarial isolates for differential chemical responses and to identify inhibitors of malarial growth, an assay that measures P. falciparum growth and replication within erythrocytes was employed. This assay uses a DNA binding fluorescent dye (SYBR Green) to detect parasite DNA following cell lysis. Because mature erythrocytes lack DNA, only Plasmodium-derived DNA is detected.
NCGC Assay Protocol Summary: The SYBR Green viability assay was adapted from a method described previously (Plouffe et al., 2008). For screening 3 ul culture medium was dispensed into 1536 well black clear bottom plates (Aurora Biotechnologies) using a Multidrop Combi (Thermo Fisher Scientific Inc.), 23 nL compounds in DMSO were added by a pin tool (Kalypsys), and 5 ul of erythrocytes infected with P. falciparum (0.3% parasitemia, 2.5% hematocrit final concentration) were added. The plates were incubated at 37 C in a humidified incubator in 5% CO2 for 72 h, and 2 ul lysis buffer (20 mM Tris HCl, 10 mM EDTA, 0.16% saponin, 1.6% triton X, 10X SYBR Green I supplied as 10,000X […] by Invitrogen) was added to each well. The plates were mixed for 25 sec with gentle shaking and incubated overnight at room temperature in the dark. The following morning, fluorescence intensity at 485(14) nm excitation and 535(25) nm emission wavelengths was measured on an EnVision (Perkin Elmer) plate reader. Plate reads were normalized relative to the control inhibitor (0.29 uM artemisinin) and vehicle (DMSO) wells present on each plate and then corrected by an algorithm using vehicle-only control plates at the beginning and end of the compound plate stack.
Potency means the concentration at half of the fitted maximal effect.

Question: How did the Potency turn out when C#CC1(O)CCC2C3CCC4=CC(=O)CCC4(C)C3CCC21C (configuration not stated) was run?
Answer: The Potency was “inactive”.

Question: Which Potency does the source give for O=C(O)C(Cl)Cl here?
Answer: Its Potency is “inactive”.

Question: Cc1cc(O)ccc1Cl was tested. Which Potency did it give?
Answer: The Potency was “inactive”.

Question: For CC(C)NC(C)Cc1ccc(I)cc1 (configuration not stated), which Potency is on record?
Answer: Its Potency is “inactive”.

Question: For CC(=O)[O][Hg][c]1ccccc1, which Potency is on record?
Answer: The Potency was 13.5 µM (active).

Question: CC(=O)OCC1=C(C(=O)O)N2C(=O)[C@@H](N)[C@@H]2SC1 was tested. Which Potency did it give?
Answer: Its Potency is “inactive”.

Question: With NC(=O)CN1CC(O)CC1=O (configuration not stated) as the compound, how does the Potency read?
Answer: The Potency was “inactive”.

Question: With C=CCN1CC[C@]23CCCCC2[C@H]1Cc1ccc(O)cc13 (some centres not stated) as the compound, how does the Potency read?
Answer: Its Potency is “inactive”.

Question: Which Potency does the source give for COC(=O)[C@@H](N)CCCN=C(N)N[N+](=O)[O-] here?
Answer: Its Potency is “inactive”.

Question: NC1=NC(=O)N2CC12 (configuration not stated) was tested. Which Potency did it give?
Answer: The Potency was “inactive”.

Question: c1ccc(C2(c3ccccc3)CC2C2=NCCN2)cc1 (configuration not stated) was tested. Which Potency did it give?
Answer: Its Potency is “inactive”.

Question: CCCN1CCC[C@H](c2cccc(O)c2)C1 was tested. Which Potency did it give?
Answer: Its Potency is “inactive”.

Question: How did the Potency turn out when O=[N+]([O-])c1ccc([As](=O)(O)O)cc1 was run?
Answer: The Potency was 9.53 µM (active).

Question: With CCCCc1ccc(C(=O)O)nc1 as the compound, how does the Potency read?
Answer: The Potency was “inactive”.

Question: For CN1C2CCC1CC(OC(=O)c1cc(Cl)cc(Cl)c1)C2 (configuration not stated), which Potency is on record?
Answer: The Potency was “inactive”.

Question: CC[N+]1(CCOC(=O)C(O)(c2ccccc2)c2ccccc2)CCCCC1 was tested. Which Potency did it give?
Answer: Its Potency is “inactive”.

Question: C[C@]12CCC(=O)C(O)=C1CC[C@@H]1[C@H]3CCC(=O)[C@@]3(C)CC[C@@H]12 was tested. Which Potency did it give?
Answer: The Potency was “inactive”.

Question: For Cc1ccc(Cl)c(O)c1, which Potency is on record?
Answer: The Potency was “inactive”.

Question: COC(=O)c1cncn1C(C)c1ccccc1 (configuration not stated) was tested. Which Potency did it give?
Answer: The Potency was “inactive”.

Question: With C1CCC(NC2CCCCC2)CC1 as the compound, how does the Potency read?
Answer: The Potency was “inactive”.

Question: Which Potency does the source give for O=C(O)COc1ccccc1 here?
Answer: The Potency was “inactive”.

Question: With CCCCCCCCCC(CC)c1ccc(S(=O)(=O)O)cc1 (configuration not stated) as the compound, how does the Potency read?
Answer: The Potency was “inactive”.
